From PubChem BioAssay (Tox21) come the findings set out here.

Experiment [1] can be described thus: Caspase-3/7 induction in HepG2 cells by small molecules, qHTS assay (AID 1346978; active means well fitted curve in the direction sought with a large enough effect in the repeat runs; an effect the other way counts as inactive or inconclusive; further: on the % scale 0 is the no-effect control and ±100 the full control effect; nearly all actives have a fitted effect of over 15% in size). A digest of the protocol: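 Wild-type HepG2 cells, 2,000/well, settled 5 hr at 37 C and 5% CO2, then compound-treated for 17 hr; caspase-3/7 activity read by luminescent Caspase-Glo 3/7 after 30 min at room temperature.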
Experiment [2] deals with Acetylcholinesterase (Homo sapiens) (UniProt P22303). The experiment is described as follows: Acetylcholinesterase (AChE) small molecule antagonists: colormetric cell-based qHTS assay (AID 1347395). Further: nearly all actives have a fitted effect of over 30% in size. Further: potency means the concentration at half of the fitted maximal effect. The gist of the method:
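SH-SY5Y cells, plated overnight at 37 C, were exposed to compounds for 30 min at 37 C and 5% CO2. Acetylthiocholine plus DTNB was then added, and thiocholine from endogenous AChE was quantified colorimetrically after 90 min at 37 C.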

For experiment [3] the target is unchanged. The experiment is described as follows: Acetylcholinesterase (AChE) small molecule antagonists: enzyme-based qHTS assay (AID 1347397). Further: nearly all actives have a fitted effect of over 55% in size. Further: potency means the concentration at half of the fitted maximal effect. The settings on record: Potency: AChE enzyme activity inhibition; outcome: AChE enzyme activity inhibition. A digest of the protocol:
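Enzyme inhibition was scored from DTNB-detected thiocholine formed by recombinant human AChE acting on acetylthiocholine. The 30 min compound preincubation and 10 min substrate reaction were both run at room temperature, with DMSO as vehicle control.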

Experiment [4] shares this target. The experiment is described as follows: Acetylcholinesterase (AChE) small molecule antagonists: fluorescence cell-based qHTS assay (AID 1347398). Further: nearly all actives have a fitted effect of over 50% in size. Further: potency means the concentration at half of the fitted maximal effect. The settings on record: Potency: AChE activity; outcome: AChE activity. A digest of the protocol: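 Endogenous acetylcholinesterase of SH-SY5Y neuroblastoma cells is measured in situ. After overnight attachment and 30 min compound exposure, cells receive acetylthiocholine and Thiolite Green; fluorescence is read after 40 min at room temperature.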

Experiment [5] has the same target. The experiment is described as follows: Acetylcholinesterase (AChE) small molecule antagonists: enzyme-based qHTS assay with human liver microsomes (AID 1347399). Further: on the % scale 0 is the no-effect control and ±100 the full control effect; nearly all actives have a fitted effect of over 60% in size. Conditions: Potency: qHTS inhibition; outcome: qHTS inhibition. A digest of the protocol: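 Recombinant human AChE (50 mU/mL in the enzyme mix) and human liver microsomes (0.25 mg/mL final) were preincubated with compound and NADPH (0.25 mg/mL final) for 30 min at 37 C. Acetylthiocholine/DTNB was then added; thiocholine was read colorimetrically after 10 min at room temperature.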

Experiment [6] concerns the target Androgen receptor (Homo sapiens) (UniProt P10275). The experiment is described as follows: qHTS assay to identify small molecule agonists of the androgen receptor (AR) signaling pathway in the presence of an antagonist (AID 1259381). Further: on the % scale 0 is the no-effect control and ±100 the full control effect; nearly all actives have a fitted effect of over 15% in size. The gist of the method:
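MDA-kb2 cells, 3,000/well, rested 5hr at 37C/0% CO2 → nilutamide 3.0uM final or buffer → compounds, 15 conc. → 16hr at 37C → ONE-Glo, 30min RT → luminescence.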

The target in experiment [7] is Nuclear receptor subfamily 1 group I member 2 (Rattus norvegicus) (UniProt Q9R1A7). The experiment is described as follows: Rat pregnane X receptor (rPXR) activation by small molecules, qHTS assay (AID 1346983; active means well fitted curve in the direction sought with a large enough effect in the repeat runs; an effect the other way counts as inactive or inconclusive; further: on the % scale 0 is the no-effect control and ±100 the full control effect; nearly all actives have a fitted effect of over 20% in size). Conditions: rPXR luciferase reporter cells, One-Glo luminescence, 24 h; max activation: stronger effect = higher value. The gist of the method: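 Cell-based rPXR activation assay: rPXR cells, 2,000 per well, rested 5hr at 37 C, then exposed to compounds in DMSO for 24 hr at 37 C. Luciferase activity read by One-Glo luminescence after 30 min at room temperature.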
Nuclear receptor subfamily 1 group I member 2 (Rattus norvegicus), sequence (Q9R1A7 whole entry, looked up): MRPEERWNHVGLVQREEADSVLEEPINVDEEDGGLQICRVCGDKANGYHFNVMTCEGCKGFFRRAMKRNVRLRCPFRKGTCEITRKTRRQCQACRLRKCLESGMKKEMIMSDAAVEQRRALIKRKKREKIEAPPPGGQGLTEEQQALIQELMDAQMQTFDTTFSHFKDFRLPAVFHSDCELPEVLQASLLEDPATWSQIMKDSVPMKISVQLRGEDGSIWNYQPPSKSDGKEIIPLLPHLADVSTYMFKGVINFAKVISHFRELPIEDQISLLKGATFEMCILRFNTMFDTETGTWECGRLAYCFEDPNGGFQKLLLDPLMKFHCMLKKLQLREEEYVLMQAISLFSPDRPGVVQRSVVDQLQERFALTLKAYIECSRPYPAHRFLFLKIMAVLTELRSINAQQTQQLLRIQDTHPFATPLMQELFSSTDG

In experiment [8] the target is Nuclear receptor subfamily 1 group I member 2 (Homo sapiens) (UniProt O75469). The experiment is described as follows: CYP3A4 induction through human pregnane X receptor (PXR) by small molecules, qHTS assay (AID 1346984; active means well fitted curve in the direction sought with a large enough effect in the repeat runs; an effect the other way counts as inactive or inconclusive; further: on the % scale 0 is the no-effect control and ±100 the full control effect; nearly all actives have a fitted effect of over 40% in size). The gist of the method: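 Luminescence readout: luciferase signal after One-Glo (30 min, room temperature), following 3 h at 37C with 3uM final Luciferin-IPA P450 substrate. Cells were DPX-2 (HepG2, PXR/CYP3A4-luc co-transfected) dosed for 24 h.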

Experiment [9] has the same target. The experiment is described as follows: Human pregnane X receptor (PXR) activation by small molecules, qHTS assay (AID 1346985; active means well fitted curve in the direction sought with a large enough effect in the repeat runs; an effect the other way counts as inactive or inconclusive; further: nearly all actives have a fitted effect of over 40% in size; further: potency means the concentration at half of the fitted maximal effect). The gist of the method: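 DPX-2 cells (HepG2 co-transfected with a PXR response element and a CYP3A4-promoter luciferase construct) were seeded at 2,000 per well, rested 5 hr at 37C, then exposed to DMSO-dissolved compounds for 24 hr. Activation was read as luciferase luminescence.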

Experiment [10] deals with Peroxisome proliferator-activated receptor delta (Homo sapiens) (UniProt Q03181). The experiment is described as follows: qHTS assay to identify small molecule agonists of the peroxisome proliferator-activated receptor delta (PPARd) signaling pathway (AID 743212). Further: on the % scale 0 is the no-effect control and ±100 the full control effect. A digest of the protocol:
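Quantitative high-throughput agonist screen in a HEK293H beta-lactamase reporter line under UAS control. Compounds in DMSO, at 37 C. Fluorescence read after 2 h with FRET substrate at room temperature.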

In experiment [11] the target is Estrogen receptor (Homo sapiens) (UniProt P03372). The experiment is described as follows: qHTS assay to identify small molecule antagonists of the estrogen receptor alpha (ER-alpha) signaling pathway (AID 743069; active means well fitted curve in the direction sought with a large enough effect in the signal ratio in the repeat runs, not every such curve was filed as active; the % refers to the signal ratio; further: on the % scale 0 is the no-effect control and ±100 the full control effect). The gist of the method:
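Reporter cells (ER-alpha-bla, HEK293 background) are conditioned overnight in stripped-serum medium (2% charcoal-stripped FBS). Compound and 17beta-estradiol exposure runs 18 hr at 37C, 5% CO2.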

Experiment [12] addresses Peroxisome proliferator-activated receptor delta (Homo sapiens) (UniProt Q03181). The experiment is described as follows: qHTS assay to identify small molecule antagonists of the peroxisome proliferator-activated receptor delta (PPARd) signaling pathway (AID 743215; active means well fitted inhibition curve with a large enough effect in the signal ratio in the repeat runs, not every such curve was filed as active; the % refers to the signal ratio;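 further: cells stimulated with agonist L165041 at 300 nM final during compound exposure; series mostly up to about 62 µM; on the % scale 0 is the no-effect control and ±100 the full control effect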). A digest of the protocol: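 Read-out is beta-lactamase FRET fluorescence, measured 2 h after substrate addition at room temperature. Beforehand, UAS-bla HEK293H cells carrying the PPARd reporter were exposed to compounds with L165041 at 300 nM final for 17 h at 37 C.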

Experiment [13] can be described thus: qHTS assay for small molecule activators of the heat shock response signaling pathway (AID 743210; active means well fitted activation curve with a large enough effect in the signal ratio in the repeat runs, with a control signal flat, not every such curve was filed as active; the % refers to the signal ratio;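 further: HeLa cells with beta-lactamase reporter driven by heat shock elements; series mostly up to about 63 µM; on the % scale 0 is the no-effect control and ±100 the full control effect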). The gist of the method: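 Quantitative high-throughput format using an engineered HeLa line in which heat shock response elements drive beta-lactamase; after 5 h with compound, cells received a B/G FRET substrate and fluorescence was read.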
Experiment [14] addresses Androgen receptor (Homo sapiens) (UniProt P10275). The experiment is described as follows: qHTS assay to identify small molecule agonists of the androgen receptor (AR) signaling pathway using the MDA cell line (AID 743040; active means well fitted curve in the direction sought with a large enough effect in the repeat runs; an effect the other way counts as inactive or inconclusive; further: on the % scale 0 is the no-effect control and ±100 the full control effect; nearly all actives have a fitted effect of over 20% in size). A digest of the protocol: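 Human breast carcinoma MDA-kb2 reporter cells (MMTV-luc, AR/GR elements) were treated for 16 h at 37C in 0% CO2 following a 5 h settling period. Signal was quantified by ONE-Glo luminescence.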

For experiment [15] the target is unchanged. The experiment is described as follows: qHTS assay to identify small molecule antagonists of the androgen receptor (AR) signaling pathway using the MDA cell line (AID 743042; active means well fitted curve in the direction sought with a large enough effect in the repeat runs; an effect the other way counts as inactive or inconclusive; further: potency means the concentration at half of the fitted maximal effect; nearly all actives have a fitted effect of over 55% in size). The gist of the method:
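MDA-kb2 breast carcinoma cells carrying MMTV-luciferase (AR/GR responsive) were co-treated with compounds and the agonist R1881 for 16 h at 37C. Inhibition read as ONE-Glo luminescence; CellTiter-Fluor fluorescence measured in parallel for cytotoxicity.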

For experiment [16] the target is unchanged. The experiment is described as follows: qHTS assay to identify small molecule antagonists of the androgen receptor (AR) signaling pathway (AID 743035; active means well fitted inhibition curve with a large enough effect in the signal ratio in the repeat runs, not every such curve was filed as active; the % refers to the signal ratio; further: potency means the concentration at half of the fitted maximal effect). The gist of the method:
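Fluorescence from a beta-lactamase FRET substrate (LiveBLAzer B/G, 2 h, room temperature) measured inhibition of R1881-stimulated signaling in GeneBLAzer AR-UAS-bla HEK293 cells exposed to compound for 16 h at 37C.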

Each structure is given as a SMILES string. A number with no mark means an inactive call. Results filed as inconclusive are left out. Calls of active or inactive are those of the source. Unless noted, the call rests on the fitted dose curve.

Estrogen receptor (Homo sapiens), sequence (P03372 whole entry, looked up): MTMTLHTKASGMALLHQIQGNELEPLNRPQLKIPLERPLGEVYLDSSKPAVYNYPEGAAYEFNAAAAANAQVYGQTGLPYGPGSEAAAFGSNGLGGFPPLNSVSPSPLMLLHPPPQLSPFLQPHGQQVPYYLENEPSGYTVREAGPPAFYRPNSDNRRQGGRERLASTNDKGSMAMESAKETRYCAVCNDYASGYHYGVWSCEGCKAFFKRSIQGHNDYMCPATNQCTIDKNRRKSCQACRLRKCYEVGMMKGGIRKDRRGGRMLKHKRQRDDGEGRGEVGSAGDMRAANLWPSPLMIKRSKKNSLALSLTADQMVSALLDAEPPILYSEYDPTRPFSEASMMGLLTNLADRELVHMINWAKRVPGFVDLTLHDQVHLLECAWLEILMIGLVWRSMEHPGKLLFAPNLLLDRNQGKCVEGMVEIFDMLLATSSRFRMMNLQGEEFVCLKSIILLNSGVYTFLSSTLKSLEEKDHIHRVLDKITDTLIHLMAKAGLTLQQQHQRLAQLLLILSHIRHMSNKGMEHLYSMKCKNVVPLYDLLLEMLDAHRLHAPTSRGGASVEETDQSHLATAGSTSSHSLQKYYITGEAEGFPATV
Androgen receptor (Homo sapiens), sequence (P10275 whole entry, looked up): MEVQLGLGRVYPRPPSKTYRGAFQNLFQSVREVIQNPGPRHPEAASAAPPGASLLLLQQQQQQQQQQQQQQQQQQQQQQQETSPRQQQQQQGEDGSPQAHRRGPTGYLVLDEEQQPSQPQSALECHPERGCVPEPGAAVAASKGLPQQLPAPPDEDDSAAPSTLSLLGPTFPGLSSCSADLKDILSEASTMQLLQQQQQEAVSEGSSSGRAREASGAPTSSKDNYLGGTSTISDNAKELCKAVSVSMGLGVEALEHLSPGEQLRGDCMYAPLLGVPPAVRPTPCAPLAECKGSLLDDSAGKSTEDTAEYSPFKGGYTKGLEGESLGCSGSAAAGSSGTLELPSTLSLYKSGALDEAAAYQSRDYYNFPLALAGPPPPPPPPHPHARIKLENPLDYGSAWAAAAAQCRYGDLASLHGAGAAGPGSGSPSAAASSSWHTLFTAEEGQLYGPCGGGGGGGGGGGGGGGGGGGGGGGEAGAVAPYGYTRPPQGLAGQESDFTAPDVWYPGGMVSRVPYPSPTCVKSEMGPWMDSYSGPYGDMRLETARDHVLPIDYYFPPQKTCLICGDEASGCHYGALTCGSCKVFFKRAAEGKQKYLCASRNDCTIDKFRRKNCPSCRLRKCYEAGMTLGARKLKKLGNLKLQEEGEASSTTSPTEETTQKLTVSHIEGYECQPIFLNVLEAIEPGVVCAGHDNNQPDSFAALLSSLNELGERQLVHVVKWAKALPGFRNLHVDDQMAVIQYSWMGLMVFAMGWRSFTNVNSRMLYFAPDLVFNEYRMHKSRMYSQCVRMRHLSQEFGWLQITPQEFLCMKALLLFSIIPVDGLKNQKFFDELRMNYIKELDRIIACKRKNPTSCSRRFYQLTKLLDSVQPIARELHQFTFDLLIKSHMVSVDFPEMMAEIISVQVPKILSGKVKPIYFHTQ
Acetylcholinesterase (Homo sapiens), sequence (P22303 whole entry, looked up): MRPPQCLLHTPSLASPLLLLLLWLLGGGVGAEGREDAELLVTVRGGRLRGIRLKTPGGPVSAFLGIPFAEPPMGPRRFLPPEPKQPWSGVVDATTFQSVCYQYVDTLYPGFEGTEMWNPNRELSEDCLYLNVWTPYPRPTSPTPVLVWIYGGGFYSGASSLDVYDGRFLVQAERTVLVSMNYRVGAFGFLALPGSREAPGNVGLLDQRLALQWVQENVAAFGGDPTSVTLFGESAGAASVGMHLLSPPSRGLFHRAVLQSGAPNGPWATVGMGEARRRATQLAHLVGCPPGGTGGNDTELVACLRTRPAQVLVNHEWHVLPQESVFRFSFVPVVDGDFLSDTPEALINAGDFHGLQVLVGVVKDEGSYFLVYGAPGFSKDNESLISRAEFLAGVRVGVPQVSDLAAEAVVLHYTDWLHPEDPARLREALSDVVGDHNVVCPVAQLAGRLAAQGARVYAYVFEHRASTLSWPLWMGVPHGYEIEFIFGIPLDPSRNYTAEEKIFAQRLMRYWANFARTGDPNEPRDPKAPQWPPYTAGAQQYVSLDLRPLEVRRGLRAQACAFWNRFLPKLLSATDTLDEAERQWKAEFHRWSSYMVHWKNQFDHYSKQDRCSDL
Peroxisome proliferator-activated receptor delta (Homo sapiens), sequence (Q03181 whole entry, looked up): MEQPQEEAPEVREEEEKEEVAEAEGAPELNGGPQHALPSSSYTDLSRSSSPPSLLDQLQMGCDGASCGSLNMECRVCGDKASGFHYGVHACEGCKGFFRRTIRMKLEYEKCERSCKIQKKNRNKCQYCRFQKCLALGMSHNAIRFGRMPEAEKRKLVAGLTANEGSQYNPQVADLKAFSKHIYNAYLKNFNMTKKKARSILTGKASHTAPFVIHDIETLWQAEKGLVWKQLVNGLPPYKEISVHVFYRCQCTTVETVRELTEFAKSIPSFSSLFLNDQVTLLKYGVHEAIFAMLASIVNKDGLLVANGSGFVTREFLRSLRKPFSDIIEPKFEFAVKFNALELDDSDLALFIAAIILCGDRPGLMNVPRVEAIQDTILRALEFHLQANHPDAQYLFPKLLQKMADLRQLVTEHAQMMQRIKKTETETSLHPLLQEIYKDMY

`Brc1c2ccccc2cc2ccccc12`: the Potency entry in [1], in experiment [2], in experiment [3], in experiment [4] and in [5] was “inactive” in each case.
On to `Clc1cc(Cl)c(Cl)cc1Cl`, for which the Potency result in experiment [1], in [2], in experiment [3], in experiment [4] and in experiment [5] was “inactive” throughout.
For `c1ccc(-c2ccccc2-c2ccccc2)cc1`, the Potency entry in experiment [6], in experiment [2], in experiment [3], in experiment [4] and in [5] was “inactive” in each case.
With `CCC1(C)CC(=O)NC(=O)C1`, the max activation in experiment [7] is 0.0054%. For the same compound, the Potency entry in [8] and in experiment [9] was “inactive” each time.
For `C=CCOc1c(Br)cc(C(C)(C)c2cc(Br)c(OCC=C)c(Br)c2)cc1Br`, in experiment [10], the call was inactive. In addition, the Potency entry in experiment [1], in [2], in experiment [3], in experiment [4] and in [5] was “inactive” each time.
For `CCC(C)(S(=O)(=O)CC)S(=O)(=O)CC`, the Potency result in experiment [11], in [8] and in experiment [9] was “inactive” in each case. In addition, the max activation in [7] is -2.56%.
As to `Fc1c(F)c(F)c(Br)c(F)c1F`, the Potency entry in experiment [12], in [1], in experiment [2], in experiment [3], in experiment [4] and in experiment [5] was “inactive” in each case.
Take `COc1cc([C@@H]2c3cc4c(cc3[C@H](O)[C@H]3COC(=O)[C@H]23)OCO4)cc(OC)c1OC`: the Potency entry in experiment [1], in experiment [2], in [3], in [4] and in experiment [5] was “inactive” each time.
Turning to `Cc1c(N)cccc1N`, the Potency entry in [1], in experiment [2], in [3], in [4] and in experiment [5] was “inactive” throughout.
Turning to `C[N+](C)(C)CCCCCCCCCC[N+](C)(C)C`, the Potency result in [13], in [1] and in experiment [5] was “inactive” each time. In addition, the Potency in [2] is 15.5 µM (active).
As for `COC(=O)[C@]12CCC(C)(C)C[C@H]1[C@H]1C(=O)C=C3[C@@]4(C)C=C(C#N)C(=O)C(C)(C)[C@@H]4CC[C@@]3(C)[C@]1(C)CC2`, in experiment [14], the Potency entry was “inactive”. Also, the Potency in experiment [15] was 2.37 µM (active).
Take `C[C@]12C=CC(=O)C=C1CC[C@@H]1[C@@H]2CC[C@]2(C)OC(=O)CC[C@@H]12`: in [7], the max activation was -1.12%. The Potency entry in experiment [8] and in [9] was “inactive” each time.
As for `CN1[C@@H]2CC[C@H]1CC(OC(=O)C(CO)c1ccccc1)C2` (stereo partly specified), in experiment [1], the Potency entry is “inactive”.
On to `C[C@H]1CC[C@]2(NC1)O[C@H]1C[C@H]3[C@@H]4CC[C@H]5C[C@@H](O)CC[C@]5(C)[C@H]4CC[C@]3(C)[C@H]1[C@@H]2C`, for which the max activation in [7] was 11.8%. In [9], the Potency entry is “inactive”.
For the compound `CN1CCN(C2=Nc3cc(Cl)ccc3Nc3ccccc32)CC1`, the Potency entry in [2] and in [3] was “inactive” throughout.
Turning to `C[C@H]1CC[C@]2(NC1)O[C@H]1C[C@H]3[C@@H]4CC[C@H]5C[C@@H](O[C@@H]6O[C@H](CO)[C@H](O[C@@H]7O[C@H](CO)[C@@H](O)[C@H](O[C@@H]8OC[C@@H](O)[C@H](O)[C@H]8O)[C@H]7O[C@@H]7O[C@H](CO)[C@@H](O)[C@H](O)[C@H]7O)[C@H](O)[C@H]6O)CC[C@]5(C)[C@H]4CC[C@]3(C)[C@H]1[C@@H]2C`, the Potency result in experiment [14], in experiment [8] and in [9] was “inactive” in each case. In [15], the Potency is 5.96 µM (active). For the same compound, the max activation in [7] is -24.3%.
In the case of `CN1[C@@H]2CC[C@H]1CC(OC1c3ccccc3CCc3ccccc31)C2` (stereo partly specified), the Potency entry in experiment [11], in [8] and in experiment [9] was “inactive” in each case. Further, the max activation in [7] is -2.13%.
With `F/C(COc1ccc2c(c1)[nH]c1ccccc12)=C1/CN2CCC1CC2`, the Potency entry in experiment [8] was “inactive”. In addition, the Potency in experiment [9] was 22.4 µM (active).
In the case of `N#[N+]c1ccc2c(S(=O)(=O)[O-])cccc2c1O`, the Potency entry in experiment [2] and in [3] was “inactive” in each case.
On to `CCc1nccnc1CC`, for which the activity, negative = inhibition in [2] was 2.95% [at 23.6 µM]. The activity change, negative = inhibition is -0.515% [at 23.6 µM] in experiment [3] and 3.3% [at 23.8 µM] in experiment [4].
In the case of `CC(=O)O[C@H]1C[C@H](O[C@H]2[C@@H](O)C[C@H](O[C@H]3[C@@H](O)C[C@H](O[C@H]4CC[C@@]5(C)[C@H](CC[C@@H]6[C@@H]5C[C@@H](O)[C@]5(C)[C@@H](C7=CC(=O)OC7)CC[C@]65O)C4)O[C@@H]3C)O[C@@H]2C)O[C@H](C)[C@H]1O[C@@H]1O[C@H](CO)[C@@H](O)[C@H](O)[C@H]1O`, in [16], the Potency is 0.301 µM (active). Also, in experiment [7], the max activation was 4.17%. For the same compound, in experiment [9], the Potency result was “inactive”.
For the compound `CC(C)C[C@H](CN)CC(=O)O`, the Potency result in [11], in [8] and in [9] was “inactive” in each case. In experiment [7], the max activation is -2.72%.
Regarding `CCC1(c2ccccc2)C(=O)NC(=O)N(C)C1=O` (stereo unspecified), in [9], the Potency entry was “inactive”.
Regarding `CCCCCCC(CCCCCCCCCCC(=O)OCC(COC(C)=O)OC(C)=O)OC(C)=O` (stereo unspecified), the Potency result in experiment [2], in [3] and in experiment [4] was “inactive” each time.
Consider `CCOC(=O)N1CCC(=C2c3ccc(Cl)cc3CCc3cccnc32)CC1`, for which the Potency result in experiment [2], in [3] and in experiment [4] was “inactive” each time.
`O=C1c2c(O)ccc([N+](=O)[O-])c2C(=O)c2c([N+](=O)[O-])ccc(O)c21`: the results for the Potency in [2], in experiment [3] and in experiment [4] were 0.789 µM (active), 25 µM (active) and 8.86 µM (active), respectively.
